What all share (design): scale not given: direction of the effect not stated beside the values
The target in test [1] is Protein translocase subunit SecA (Escherichia coli (strain K12)) (UniProt P10408). The test can be described thus: Assay to Identify E. coli SecA ATPase Inhibitors. In kind it is functional. The settings on record: 30 µM.
Test [2] deals with T1, Ubiquitin-activating enzyme e1, putative (Leishmania donovani (strain BPK282A1)) (UniProt E9BSI1).
T1 sequence (whole entry): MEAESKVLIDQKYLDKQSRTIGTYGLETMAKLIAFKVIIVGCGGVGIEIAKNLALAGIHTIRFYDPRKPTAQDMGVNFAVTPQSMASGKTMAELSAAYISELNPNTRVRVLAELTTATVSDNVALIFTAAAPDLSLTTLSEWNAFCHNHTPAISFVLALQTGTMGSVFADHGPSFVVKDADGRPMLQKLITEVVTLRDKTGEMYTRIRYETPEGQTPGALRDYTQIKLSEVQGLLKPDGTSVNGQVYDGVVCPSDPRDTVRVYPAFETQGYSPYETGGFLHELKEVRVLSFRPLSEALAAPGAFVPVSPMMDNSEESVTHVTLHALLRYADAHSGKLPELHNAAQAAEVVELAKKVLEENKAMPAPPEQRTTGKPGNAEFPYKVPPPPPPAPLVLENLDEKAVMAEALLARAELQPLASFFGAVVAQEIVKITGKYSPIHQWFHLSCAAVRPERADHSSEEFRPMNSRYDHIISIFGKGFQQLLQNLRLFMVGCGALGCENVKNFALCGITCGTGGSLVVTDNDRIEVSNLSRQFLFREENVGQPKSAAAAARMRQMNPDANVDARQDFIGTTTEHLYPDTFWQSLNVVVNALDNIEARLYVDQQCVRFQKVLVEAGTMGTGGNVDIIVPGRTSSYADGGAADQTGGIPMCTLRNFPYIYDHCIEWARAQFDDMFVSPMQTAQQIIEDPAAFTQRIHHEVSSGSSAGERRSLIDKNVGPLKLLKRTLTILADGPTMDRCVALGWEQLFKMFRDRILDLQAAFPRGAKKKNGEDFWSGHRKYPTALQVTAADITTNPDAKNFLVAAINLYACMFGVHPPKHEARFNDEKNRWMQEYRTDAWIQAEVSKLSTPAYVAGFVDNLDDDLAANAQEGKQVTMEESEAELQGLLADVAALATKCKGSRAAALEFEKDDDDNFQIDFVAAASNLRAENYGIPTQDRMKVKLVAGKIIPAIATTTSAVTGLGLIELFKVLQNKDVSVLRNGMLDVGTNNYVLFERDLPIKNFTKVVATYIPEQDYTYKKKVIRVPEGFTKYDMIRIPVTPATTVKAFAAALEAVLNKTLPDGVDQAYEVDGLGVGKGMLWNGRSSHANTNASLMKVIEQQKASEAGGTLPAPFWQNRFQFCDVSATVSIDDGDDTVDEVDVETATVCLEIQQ
The test can be described thus: Leishmania donovani Ubiquitin Activating Enzyme (LdE1). The test is classed as functional. The settings on record: 30 µM.

Test [3] addresses AMP-activated protein kinase, AMPK (Homo sapiens) (UniProt P54646+O43741+P54619+Q9UGJ0+Q9Y478+Q13131+Q9UGI9). Put plainly: AMP-dependent Kinase enzyme assay. An in vitro enzyme assay that detects ADP turnover that is directly proportional to AMPK activity. This uses naive AMPK that is activated during the assay with MK-8722. The test is classed as functional. The settings on record: 30 µM.

The target of test [4] is Sialic acid-binding Ig-like lectin 9 (Homo sapiens) (UniProt Q9Y336). The test can be described thus: Hs-Siglec9 ALPHAscreen SOP 20170721. The settings on record: 10 µM. In general terms: Alpha assays give light when donor and acceptor beads are brought close together.
Sequence of Sialic acid-binding Ig-like lectin 9 (Homo sapiens) (Q9Y336 whole entry): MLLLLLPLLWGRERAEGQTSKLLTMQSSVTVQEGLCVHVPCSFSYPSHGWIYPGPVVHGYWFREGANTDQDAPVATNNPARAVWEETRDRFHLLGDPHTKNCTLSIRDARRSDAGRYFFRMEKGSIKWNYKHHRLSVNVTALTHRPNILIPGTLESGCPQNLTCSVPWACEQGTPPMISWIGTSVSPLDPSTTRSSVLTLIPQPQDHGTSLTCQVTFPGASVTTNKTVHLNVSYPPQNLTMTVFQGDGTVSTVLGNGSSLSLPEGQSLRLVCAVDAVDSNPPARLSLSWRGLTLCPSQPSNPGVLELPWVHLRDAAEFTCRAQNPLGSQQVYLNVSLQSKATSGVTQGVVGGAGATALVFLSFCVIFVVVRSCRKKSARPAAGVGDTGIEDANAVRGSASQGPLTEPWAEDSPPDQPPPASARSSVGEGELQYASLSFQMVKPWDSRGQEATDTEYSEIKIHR
The subject of test [5] is Trypanosoma cruzi. The test can be described thus: Trypanosoma cruzi phosphomannomutase and mannose-1-phosphate guanylyltransferase assay. In kind it is functional. The conditions noted are these: 10 µM.
Test [6] concerns the target T2, Arginase-2, mitochondrial (Homo sapiens) (UniProt P78540).
T2 sequence (whole entry): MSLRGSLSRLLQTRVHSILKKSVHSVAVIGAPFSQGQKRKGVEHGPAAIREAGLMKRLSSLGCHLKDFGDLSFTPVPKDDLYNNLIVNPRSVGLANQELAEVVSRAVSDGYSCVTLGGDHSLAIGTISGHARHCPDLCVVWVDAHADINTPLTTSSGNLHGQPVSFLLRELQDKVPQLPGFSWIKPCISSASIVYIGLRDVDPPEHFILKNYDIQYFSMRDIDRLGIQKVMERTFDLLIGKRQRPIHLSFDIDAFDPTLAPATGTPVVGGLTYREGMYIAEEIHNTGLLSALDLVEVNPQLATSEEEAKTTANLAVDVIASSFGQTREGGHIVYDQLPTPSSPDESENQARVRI
Put plainly: in vitro enzyme assay to detect the production of urea directly proportional to the activity of Arginase II. Note: in the data most compounds retested in dose-response had high values. The settings on record: 33.3 µM. In kind it is functional.

The target in test [7] is T3, Proteasome subunit beta (Trypanosoma cruzi) (UniProt O96673).
T3 sequence (whole entry): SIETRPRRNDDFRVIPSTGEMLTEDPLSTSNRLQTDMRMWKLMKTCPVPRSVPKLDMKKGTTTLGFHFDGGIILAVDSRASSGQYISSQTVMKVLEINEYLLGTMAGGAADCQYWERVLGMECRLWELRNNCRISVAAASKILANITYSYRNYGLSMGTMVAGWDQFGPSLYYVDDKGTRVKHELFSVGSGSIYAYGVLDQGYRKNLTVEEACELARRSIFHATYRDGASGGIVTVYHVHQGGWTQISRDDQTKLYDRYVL
Put plainly: Trypanosoma cruzi proteasome chymotrypsin-like activity (TcProtChymo) assay. Note: in the data most compounds retested in dose-response had high values. In kind it is functional. The conditions noted are these: 9.37 µM.

The species named for test [8] is Homo sapiens. Put plainly: To identify inhibition of the IFN signalling (Jak-Stat) pathway via expression of an eGFP reporter gene under the control of an IFN-stimulated response element (ISRE) containing MxA promoter. The test is classed as functional. The conditions noted are these: 30 µM. Background: In a reporter assay the amount or activity of a reporter protein is the signal.

Test [9] concerns the target T4, Tyrosyl-tRNA synthetase, putative (Trypanosoma cruzi (strain CL Brener)) (UniProt Q4DSP6).
T4 sequence (whole entry): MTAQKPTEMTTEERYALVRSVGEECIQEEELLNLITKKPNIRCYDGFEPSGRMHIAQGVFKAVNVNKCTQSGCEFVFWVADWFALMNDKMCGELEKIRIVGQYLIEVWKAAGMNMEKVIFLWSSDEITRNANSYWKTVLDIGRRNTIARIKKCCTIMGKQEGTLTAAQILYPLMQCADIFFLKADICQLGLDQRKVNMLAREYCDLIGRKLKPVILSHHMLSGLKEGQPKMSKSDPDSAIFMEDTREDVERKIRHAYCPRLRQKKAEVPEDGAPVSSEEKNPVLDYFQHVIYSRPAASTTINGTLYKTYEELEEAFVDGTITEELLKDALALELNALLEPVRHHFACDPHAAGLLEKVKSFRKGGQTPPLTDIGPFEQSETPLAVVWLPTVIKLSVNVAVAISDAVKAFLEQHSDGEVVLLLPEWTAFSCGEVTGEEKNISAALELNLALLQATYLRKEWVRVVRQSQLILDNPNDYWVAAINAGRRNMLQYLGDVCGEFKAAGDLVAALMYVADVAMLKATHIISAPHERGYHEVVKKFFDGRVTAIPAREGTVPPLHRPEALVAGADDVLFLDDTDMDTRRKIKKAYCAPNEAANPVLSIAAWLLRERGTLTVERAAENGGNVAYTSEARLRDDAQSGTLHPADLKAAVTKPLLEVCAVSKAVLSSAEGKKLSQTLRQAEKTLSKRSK
The test can be described thus: Trypanosoma cruzi tyrosyl tRNA synthetase (TcYRS) _High Tyrosine SOP. Note: in the data most compounds retested in dose-response had high values. The test is classed as functional. The settings on record: 30 µM.

Test [10] deals with T4, Tyrosyl-tRNA synthetase, putative (Trypanosoma cruzi (strain CL Brener)). The test can be described thus: Trypanosoma cruzi tyrosyl tRNA synthetase (TcYRS) SOP. In kind it is functional. The settings on record: 30 µM.
For test [11], the target named is Chromo domain-containing protein 1 (Saccharomyces cerevisiae (strain ATCC 204508 / S288c) (Baker's yeast)) (UniProt P32657). Put plainly: ScCHD-1 Enzyme Inhibition Assay. Note: in the data most compounds retested in dose-response had high values. The test is classed as functional. The conditions noted are these: 30 µM.
Sequence of Chromo domain-containing protein 1 (Saccharomyces cerevisiae (strain ATCC 204508 / S288c) (Baker's yeast)) (P32657 whole entry, the tested form may be a part): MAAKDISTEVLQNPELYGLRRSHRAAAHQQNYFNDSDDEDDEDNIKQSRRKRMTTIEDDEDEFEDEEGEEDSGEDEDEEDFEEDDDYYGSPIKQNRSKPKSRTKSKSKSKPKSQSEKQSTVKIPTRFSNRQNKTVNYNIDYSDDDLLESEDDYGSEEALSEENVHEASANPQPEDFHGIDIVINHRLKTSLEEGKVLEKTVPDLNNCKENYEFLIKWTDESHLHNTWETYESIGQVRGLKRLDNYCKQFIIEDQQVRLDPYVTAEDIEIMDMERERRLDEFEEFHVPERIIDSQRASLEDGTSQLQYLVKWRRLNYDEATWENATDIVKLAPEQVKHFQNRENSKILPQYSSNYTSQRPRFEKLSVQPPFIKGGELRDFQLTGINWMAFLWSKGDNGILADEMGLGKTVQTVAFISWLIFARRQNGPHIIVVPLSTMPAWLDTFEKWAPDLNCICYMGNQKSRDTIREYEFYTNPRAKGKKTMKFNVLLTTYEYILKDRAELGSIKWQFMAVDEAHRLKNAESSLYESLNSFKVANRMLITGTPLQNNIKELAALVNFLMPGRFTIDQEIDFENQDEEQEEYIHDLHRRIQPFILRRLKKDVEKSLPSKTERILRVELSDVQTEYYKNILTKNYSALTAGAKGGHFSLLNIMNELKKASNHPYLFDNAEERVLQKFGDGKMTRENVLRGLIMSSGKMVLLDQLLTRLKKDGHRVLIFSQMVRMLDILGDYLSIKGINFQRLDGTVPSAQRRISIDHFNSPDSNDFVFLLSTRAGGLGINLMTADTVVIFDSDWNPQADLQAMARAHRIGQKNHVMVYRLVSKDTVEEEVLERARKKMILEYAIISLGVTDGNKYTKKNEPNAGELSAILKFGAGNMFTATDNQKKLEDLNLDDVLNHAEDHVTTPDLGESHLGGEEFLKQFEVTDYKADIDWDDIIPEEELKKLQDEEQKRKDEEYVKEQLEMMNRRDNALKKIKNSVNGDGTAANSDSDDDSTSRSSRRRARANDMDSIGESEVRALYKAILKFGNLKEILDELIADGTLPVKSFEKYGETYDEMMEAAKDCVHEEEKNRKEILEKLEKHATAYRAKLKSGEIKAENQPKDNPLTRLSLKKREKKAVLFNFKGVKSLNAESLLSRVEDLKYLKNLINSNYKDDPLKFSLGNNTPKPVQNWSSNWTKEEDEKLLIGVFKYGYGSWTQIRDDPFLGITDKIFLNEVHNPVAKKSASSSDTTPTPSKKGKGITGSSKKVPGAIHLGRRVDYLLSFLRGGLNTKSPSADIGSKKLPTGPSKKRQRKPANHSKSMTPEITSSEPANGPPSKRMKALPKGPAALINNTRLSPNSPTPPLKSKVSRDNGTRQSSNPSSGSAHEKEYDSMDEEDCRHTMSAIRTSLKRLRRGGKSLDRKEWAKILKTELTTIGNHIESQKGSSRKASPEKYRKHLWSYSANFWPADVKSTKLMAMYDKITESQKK

Structures are written as SMILES. For some assays here: Results with a measured potency or affinity are listed apart.

Sequence of Protein translocase subunit SecA (Escherichia coli (strain K12)) (P10408 whole entry): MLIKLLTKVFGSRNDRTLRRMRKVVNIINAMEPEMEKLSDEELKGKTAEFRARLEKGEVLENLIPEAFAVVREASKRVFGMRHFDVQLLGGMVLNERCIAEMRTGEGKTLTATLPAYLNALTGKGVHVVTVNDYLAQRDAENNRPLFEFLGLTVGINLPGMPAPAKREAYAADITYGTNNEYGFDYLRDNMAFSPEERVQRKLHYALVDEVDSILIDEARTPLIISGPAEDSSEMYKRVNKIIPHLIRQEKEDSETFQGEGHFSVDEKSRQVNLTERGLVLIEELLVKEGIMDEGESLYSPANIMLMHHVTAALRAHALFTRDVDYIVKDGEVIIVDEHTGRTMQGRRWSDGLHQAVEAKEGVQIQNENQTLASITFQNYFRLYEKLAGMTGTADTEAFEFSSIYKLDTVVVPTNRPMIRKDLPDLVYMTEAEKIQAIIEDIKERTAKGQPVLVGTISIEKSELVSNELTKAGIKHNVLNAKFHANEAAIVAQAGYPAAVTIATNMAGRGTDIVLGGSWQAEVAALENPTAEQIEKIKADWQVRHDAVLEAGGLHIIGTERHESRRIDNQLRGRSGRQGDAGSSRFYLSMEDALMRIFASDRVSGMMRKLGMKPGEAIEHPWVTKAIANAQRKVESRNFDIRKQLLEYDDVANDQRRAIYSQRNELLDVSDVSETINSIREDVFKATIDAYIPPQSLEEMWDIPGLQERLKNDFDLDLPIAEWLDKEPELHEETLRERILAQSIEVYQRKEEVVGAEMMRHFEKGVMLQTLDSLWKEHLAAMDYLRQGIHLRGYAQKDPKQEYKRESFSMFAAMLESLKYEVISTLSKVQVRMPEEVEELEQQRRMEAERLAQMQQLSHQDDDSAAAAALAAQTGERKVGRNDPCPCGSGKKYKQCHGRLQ

As to `Cc1cccc(-c2nc(CN3CCCCC3Cn3cncn3)no2)c1` (stereo not given), the Percent Effect was -1.65% in test [1]; -5.26% in test [2]; 5.98% in test [3]; 4.13% in [4]; 3.19% in [5]; 3.45% in [6]. Also, the Percent Effect in test [7] was 2.34%; in test [8] it was -0.995%; in [9], 7.35%; in [10], 0%; in [11], 6.07%.

`CCCN(C)C(=O)c1ccc2c(c1)[nH]c(=O)n2CCOCC`: the Percent Effect in [1] is -5.32%; in [2], 2.7%; in test [3], -7.14%; in test [4], 42%; in test [5], 8.11%; in [6], 2.38%. Also, the Percent Effect in [7] was 9.65%; in test [8] it was -3.55%; in test [9] it was 2.65%; in [10], 17.1%; in [11], -9.7%.

`Cn1cc(C2CCCN2C(=O)CCCOc2ccc(F)cc2F)cn1` (stereo not given): the Percent Effect in [1] was -6.14%; in test [2] it was 10.1%; in test [3], 1.86%; in [4], 9.73%; in test [5], -0.283%; in test [6], 1.9%. Also, the Percent Effect in test [7] was -3.36%; in [8], -0.895%; in test [9], 4.43%; in [10], 3.8%; in [11], -1.53%.

For the compound `c1ccc2cc(OCCN3CCOC(Cn4cncn4)C3)ccc2c1` (stereo not given), the Percent Effect in test [1] was -4.49%; in test [2], 6.33%; in test [3], -0.381%; in [4], 14%; in test [5], 2.77%; in [6], -1.5%. The Percent Effect is 10.3% in test [7]; 5.72% in test [8]; 4.17% in [9]; 10.1% in [10]; -6.36% in test [11].

On to `CCOC(=O)c1sc2ccsc2c1CNC(=O)CC`, for which the Percent Effect is -4.75% in [1]; 16.2% in [2]; -8.58% in [3]; 18.5% in test [4]; 7.15% in test [5]; -0.185% in test [6]. Moreover, the Percent Effect is 1.44% in [7]; 19% in test [8]; 4.95% in test [9]; 13.4% in test [10]; 38.4% in test [11].

As for `O=C(c1ccsc1)N1C[C@@H](CN2CCCC2)[C@@H](CO)C1`, the Percent Effect was -10% in test [1]; 2.67% in test [2]; -3.05% in test [3]; -2.17% in test [4]; -5.36% in test [5]; -5.21% in [6]. In addition, the Percent Effect in [7] is 4.71%; in test [8], 2.13%; in [9], -1.64%; in test [10] it was -1.24%; in [11], -4.1%.

`CCc1nc(C2CCCN2Cc2nnc(Cc3ccccc3)o2)no1` (stereo not given): the Percent Effect in [1] was -3%; in test [2], 0%; in [3] it was 2.23%; in test [4], 3.12%; in test [5], 8.52%; in test [6] it was 1.9%. Besides, the Percent Effect in test [7] is 5.25%; in test [8], -2.79%; in test [9], 1.91%; in test [10] it was 2.35%; in test [11] it was 4.27%.

Take `CNC(=O)NC(=O)CN1CCC(c2c[nH]c3ccc(OC)cc23)CC1`: the Percent Effect in test [1] was -5.27%; in test [2], 10.7%; in test [3], -5.74%; in [4], 22.2%; in [5] it was 0.292%; in test [6], 4.69%. Moreover, the Percent Effect in test [7] is 12.4%; in test [8], 7.02%; in [9], 9.29%; in test [10], 18.5%; in [11] it was -8.18%.

For `O=C(c1ccc2c(c1)CCC2)N1C[C@@H](CN2CCOCC2)[C@@H](CO)C1`, the Percent Effect in test [1] is -4.64%; in test [2], 2.67%; in test [3] it was 1.02%; in [4], 21.3%; in test [5], -6.52%; in test [6], 0%. Further, the Percent Effect in test [7] was 1.22%; in [8], 0.733%; in [9], 3.83%; in [10], 3.7%; in [11] it was -3.15%.

In the case of `NC(=O)COc1ccc(CNCc2ccc(F)cc2F)cc1`, the Percent Effect in [1] is -2.69%; in test [2], 6.94%; in test [3], -4.07%; in [4], 9.21%; in test [5] it was 3.01%; in test [6] it was 24.7%. Also, the Percent Effect in test [7] is 8.42%; in test [8], -28.4%; in test [9], 9.47%; in test [10] it was 12.8%; in test [11] it was -5.67%.

Values taken from ChEMBL document CHEMBL3988442, “University of Dundee, Small-Polar-MMV Screening Library” (2021).
